The structures appear in SMILES notation. A number with no mark means an inactive call. The source made the active and inactive calls. No stated cut-off is given here; in the data, active means nuclear beta-catenin stimulation mostly above about 4.2% (no sharp cut-off); inactive means mostly below about 10%.

The test is described as follows: stimulators of nuclear beta-catenin in C2C12, primary screen, imaging, WNT3A-conditioned medium, mouse C2C12, NPC library (AID 1117326). Further: reference of the scale not given here. As to conditions: at 10 µM, hits give high values.
`CCCCCCCC/C=C/C(=O)O`: the nuclear beta-catenin stimulation is 1.3%.

On to `O=C(OCC(COC(=O)c1cccnc1)(COC(=O)c1cccnc1)COC(=O)c1cccnc1)c1cccnc1`, for which the nuclear beta-catenin stimulation is -0.6%.

For `CCCCC(O)/C=C(C)/C=C/C=C/C(=O)N1CCCC1=O` (centres undefined), the nuclear beta-catenin stimulation was -1%.

In the case of `CCCCCCCC/C=C\CCCCCCCCN`, the nuclear beta-catenin stimulation was -3.5%.

For the molecule `C[N+](C)(CCOc1ccccc1)Cc1cccs1`, the nuclear beta-catenin stimulation is -0.3%.

With `CCCOc1ccc2c(c1)CC[C@@H]1[C@@H]2CC[C@]2(C)C(OC)CC[C@@H]12` (some centres undefined), the nuclear beta-catenin stimulation was 0.5%.

On to `NS(=O)(=O)c1ccc(Cl)c(S(N)(=O)=O)c1`, for which the nuclear beta-catenin stimulation is -2.3%.

As for `COc1ccc2c(c1)c(CC(=O)OC/C=C(\C)CC/C=C(\C)CCC=C(C)C)c(C)n2C(=O)c1ccc(Cl)cc1`, the nuclear beta-catenin stimulation is 2.2%.

In the case of `O=S(=O)(O)CC(S)CS` (centres undefined), the nuclear beta-catenin stimulation was -1%.

For `Cc1ccc2ccc(Cl)cc2n1`, the nuclear beta-catenin stimulation was -0.9%.

As for `NC(=O)NS(=O)(=O)c1ccc(Cl)cc1`, the nuclear beta-catenin stimulation was 1.1%.

`COc1cccc(CCc2ccccc2OCC(CN(C)C)OC(=O)CCC(=O)O)c1` (centres undefined): the nuclear beta-catenin stimulation is -0.6%.

Regarding `Cc1cc(O)c(Cl)c(C)c1Cl`, the nuclear beta-catenin stimulation is 0.8%.

On to `COc1cccc2c1C(=O)c1c(O)c3c(c(O)c1C2=O)C[C@@](O)(C(=O)CO)C[C@@H]3O[C@H]1C[C@H](N)[C@H](O[C@@H]2CCCCO2)[C@H](C)O1`, for which the nuclear beta-catenin stimulation is 26.6% (active).

As to `CCCCCCCCCC(=O)O`, the nuclear beta-catenin stimulation is -1.9%.

For `O=C(CCN1CCC(c2ccccc2)C1)c1ccc2c(c1)OCCO2` (centres undefined), the nuclear beta-catenin stimulation is 12.8%.

On to `CNC(=O)c1cnn(-c2nc(N)c3ncn([C@@H]4O[C@H](CO)[C@@H](O)[C@H]4O)c3n2)c1`, for which the nuclear beta-catenin stimulation is 2.6%.

For the molecule `O=C(O)Cc1cn(-c2ccccc2)nc1-c1ccc(Cl)cc1`, the nuclear beta-catenin stimulation is 8.7%.

As to `CC1(S(=O)(=O)O)CC(=O)c2ccccc2C1=O` (centres undefined), the nuclear beta-catenin stimulation is 30.3%.

As for `OCCCc1ccccc1`, the nuclear beta-catenin stimulation is 1.8%.

Take `NC(N)=NN=C(/C=C/c1ccc([N+](=O)[O-])o1)/C=C/c1ccc([N+](=O)[O-])o1`: the nuclear beta-catenin stimulation is -3% (active).

For `O=C1c2ccccc2CCc2ccccc21`, the nuclear beta-catenin stimulation is 0.9%.

Take `Oc1ccccc1`: the nuclear beta-catenin stimulation was -0.4%.

For the molecule `CCOC(=O)c1ccc(NC(=O)CN2CCCCC2)cc1`, the nuclear beta-catenin stimulation was 0.5%.

As to `COc1ccccc1OC(=O)Oc1ccccc1OC`, the nuclear beta-catenin stimulation was 1.1%.

Take `CC1(C)CO[C@@H](CC(=O)O)CN1`: the nuclear beta-catenin stimulation was -0.7%.

For `CCCCN=C(N)N=C(N)N`, the nuclear beta-catenin stimulation was 2.9%.

`O=C(O)CCC(=O)C(=O)O`: the nuclear beta-catenin stimulation is -1.7%.

For the molecule `Cc1ccc(CCn2c3c(c4cc(Cl)ccc42)CN(C)CC3)cn1`, the nuclear beta-catenin stimulation is 0.2%.

In the case of `C[C@@H](N)C(=O)O`, the nuclear beta-catenin stimulation is 1.4%.

In the case of `CCc1nnc(NS(=O)(=O)c2ccc(N)cc2)s1`, the nuclear beta-catenin stimulation is -0.1%.

In the case of `NS(=O)(=O)c1cc(-c2nn[nH]n2)c(NCc2cccs2)cc1Cl`, the nuclear beta-catenin stimulation was -3%.

`O=C(O)CNC(=O)CNC(=O)CNC(=O)CSC(=O)c1ccccc1`: the nuclear beta-catenin stimulation is -0.8%.

On to `CCCCCCCCCCCCCCCCCCN(C)C`, for which the nuclear beta-catenin stimulation is -0.6%.

In the case of `Oc1cccc(-c2c3nc(c(-c4cccc(O)c4)c4ccc([nH]4)c(-c4cccc(O)c4)c4nc(c(-c5cccc(O)c5)c5ccc2[nH]5)CC4)C=C3)c1`, the nuclear beta-catenin stimulation was 24.3%.

Consider `C=CCNc1nc(NCC=C)nc(N2CCN(C(c3ccc(F)cc3)c3ccc(F)cc3)CC2)n1`, for which the nuclear beta-catenin stimulation is 0.3%.

Regarding `O=C(CCN1CCN(CCO)CC1)N1c2ccccc2Sc2ccc(C(F)(F)F)cc21`, the nuclear beta-catenin stimulation is 2.5%.

In the case of `COc1ccc(OC(=O)N(CC(=O)O)Cc2ccc(OCCc3nc(-c4ccccc4)oc3C)cc2)cc1`, the nuclear beta-catenin stimulation is 1%.

For the molecule `Oc1ccc(CCNCCCCCCNCCc2ccccc2)cc1O`, the nuclear beta-catenin stimulation was 5%.

For the origin of these results see PubChem BioAssay.
